Experimental data taken from PubChem BioAssay.
Values without a mark were called inactive. How the calls were made is not given here.

Biological target: Pantothenate synthetase (Mycobacterium tuberculosis (strain ATCC 25618 / H37Rv)) (UniProt P9WIL5)
Assay: Coupled enzyme confirmation of inhibitors against recombinant Mtb PanC (AID 375);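 further: 0% = full reaction with vehicle and 100% = no enzyme background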
Conditions: coupled enzyme assay; at 10 µM, active compounds read high

Chain of Pantothenate synthetase (Mycobacterium tuberculosis (strain ATCC 25618 / H37Rv)) (P9WIL5 whole entry, looked up): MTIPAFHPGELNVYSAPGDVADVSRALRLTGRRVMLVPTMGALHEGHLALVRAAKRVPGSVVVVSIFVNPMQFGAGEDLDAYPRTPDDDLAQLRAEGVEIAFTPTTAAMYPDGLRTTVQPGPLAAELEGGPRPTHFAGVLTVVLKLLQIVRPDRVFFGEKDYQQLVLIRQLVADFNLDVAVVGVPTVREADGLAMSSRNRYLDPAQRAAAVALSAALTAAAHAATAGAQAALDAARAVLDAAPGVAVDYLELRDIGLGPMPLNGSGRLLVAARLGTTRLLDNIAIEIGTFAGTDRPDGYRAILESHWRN

Structure (SMILES) | inhibition [%]
COc1ccccc1NC(=O)NCCCN1CCN(c2cccc(Cl)c2)CC1 | 2
Cc1cc(C(F)(F)F)nc(NCc2cccnc2)n1 | 0
Cc1oncc1C(=O)Nc1ccc(C(F)(F)F)cc1 | 8
Cc1cc(C)n(-c2cc(N3CCOCC3)nc(-c3ccccc3)n2)n1 | 2
CCOC(=O)c1[nH]c(C)c(C(=O)Nc2ccccc2C)c1C | 0
CC1(C2(O)CC(c3ccccc3)ON2)CCCCC1 (stereo not given) | 2
Cc1cc(NC(=O)CCC(=O)N(CC(=O)NC2CCCC2)Cc2ccc(F)cc2)no1 | 0
CCOC(=O)C1=C(C)N(C)C(=O)NC1c1cccc(O)c1 (stereo not given) | 0
COc1cccc(Oc2cn[nH]c2-c2ccc(O)cc2O)c1 | 0
CN(C)CCOC(=O)C(c1ccccc1)C1(O)CCCC1 (stereo not given) | 5
O=C(Nc1ccc(Cc2ccncc2)cc1)C1CC1 | 0
Cn1c2ccccc2c2c(C(=O)NCCCN3CCCC3=O)cn(C3CCCCC3)c(=O)c21 | 8
Cc1[nH]n(C(N)=S)c(=O)c1C(c1ccccc1)C(C#N)C#N (stereo not given) | 0
CCc1ccc(NC(=O)CSc2nnc(Cc3cccn3C)n2-c2ccc(OC)cc2)cc1 | 0
CCN(c1ccccc1)S(=O)(=O)c1ccc(F)cc1C | 1
CC(CCc1ccccc1)NC(=O)C1CCCN(c2nnc(-n3cccc3)s2)C1 (stereo not given) | 0
Cc1cccc(C(=O)N(C)c2nnc(-c3ccncc3)s2)c1 | 0
COC(=O)c1[nH]c2ccc(C)cc2c1NC(=O)CN1CCCC(C)(C)C1 | 0
COC(=O)C1=C(C)NC(C)=C(C(=O)OC)C1C1CC=CCC1 (stereo not given) | 3
Cc1nnc(SCc2nc3ccccc3s2)n1-c1ccccc1 | 3

Structure (SMILES) | inhibition [%]
Cc1ccc(C(O)c2nc3ccccc3n2C(C)C)cc1 (stereo not given) | 0
Cc1ccccc1CN1CCNC1=O | 0
CCn1c(=O)cc(SCC(=O)N2CCN(C3CCCCC3)CC2)c2ccccc21 | 2
Cc1cnc(C(=O)Nc2ccc(-n3cnnn3)cc2)cn1 | 14
CC(C(=O)NC1CCCCCC1)N(c1ccccc1)S(C)(=O)=O (stereo not given) | 0
COc1ccc(NC(=O)Nc2ccccc2C)c(OC)c1 | 0
CCOC(=O)CC(=O)CSc1[nH]c(=O)cc(C)c1C#N | 8
CC1(C)CC(=O)C2=C(C1)OC(=O)C2(NC(=O)c1cccs1)C(F)(F)F (stereo not given) | 1
Cc1cc(C(F)(F)F)nn1Cc1ccc(C(=O)NCc2ccco2)o1 | 0
Cc1cc2oc(=O)cc(CN3CCCCC3)c2cc1C(C)C | 0
CCn1ncc(C2=NOC(C(=O)Nc3ccc4c(c3)OCO4)C2)c1C (stereo not given) | 0
COc1ccccc1N1CCN(C(=O)C2CCCO2)CC1 (stereo not given) | 0
COc1ccc(-c2noc(CCCOc3ccccc3)n2)cc1OC | 7
O=C1CS/C(=N\C(=O)N2c3ccccc3Sc3ccccc32)N1 | 0
CCN1CCN(c2nc3c(C)cccn3c(=O)c2/C=C(\C#N)S(=O)(=O)c2ccccc2)CC1 | 0
CCOCCCNC(=O)c1c[nH]c2ccc(S(=O)(=O)Nc3cccc(OC)c3)cc2c1=O | 0
CCCN(Cc1cc2ccc(C)cc2[nH]c1=O)C(=O)c1cccnc1 | 2
Cc1cn2c(-c3ccncc3)nnc2s1 | 0
COCCSc1ccccc1C(=O)Nc1cc(C)on1 | 5
C=CCn1c(COc2ccccc2)nnc1SCC(=O)C(C)(C)C | 0
